# Reference: ChEMBL document CHEMBL2218924, “A broad activity screen in support of a chemogenomic map for kinase signalling research and drug discovery” (Biochem J, 2013)
# Legend:
# [1] = target: T1, Ephrin type-B receptor 1 (Homo sapiens) (UniProt P54762); settings: at 10 µM
# T1 sequence (whole entry): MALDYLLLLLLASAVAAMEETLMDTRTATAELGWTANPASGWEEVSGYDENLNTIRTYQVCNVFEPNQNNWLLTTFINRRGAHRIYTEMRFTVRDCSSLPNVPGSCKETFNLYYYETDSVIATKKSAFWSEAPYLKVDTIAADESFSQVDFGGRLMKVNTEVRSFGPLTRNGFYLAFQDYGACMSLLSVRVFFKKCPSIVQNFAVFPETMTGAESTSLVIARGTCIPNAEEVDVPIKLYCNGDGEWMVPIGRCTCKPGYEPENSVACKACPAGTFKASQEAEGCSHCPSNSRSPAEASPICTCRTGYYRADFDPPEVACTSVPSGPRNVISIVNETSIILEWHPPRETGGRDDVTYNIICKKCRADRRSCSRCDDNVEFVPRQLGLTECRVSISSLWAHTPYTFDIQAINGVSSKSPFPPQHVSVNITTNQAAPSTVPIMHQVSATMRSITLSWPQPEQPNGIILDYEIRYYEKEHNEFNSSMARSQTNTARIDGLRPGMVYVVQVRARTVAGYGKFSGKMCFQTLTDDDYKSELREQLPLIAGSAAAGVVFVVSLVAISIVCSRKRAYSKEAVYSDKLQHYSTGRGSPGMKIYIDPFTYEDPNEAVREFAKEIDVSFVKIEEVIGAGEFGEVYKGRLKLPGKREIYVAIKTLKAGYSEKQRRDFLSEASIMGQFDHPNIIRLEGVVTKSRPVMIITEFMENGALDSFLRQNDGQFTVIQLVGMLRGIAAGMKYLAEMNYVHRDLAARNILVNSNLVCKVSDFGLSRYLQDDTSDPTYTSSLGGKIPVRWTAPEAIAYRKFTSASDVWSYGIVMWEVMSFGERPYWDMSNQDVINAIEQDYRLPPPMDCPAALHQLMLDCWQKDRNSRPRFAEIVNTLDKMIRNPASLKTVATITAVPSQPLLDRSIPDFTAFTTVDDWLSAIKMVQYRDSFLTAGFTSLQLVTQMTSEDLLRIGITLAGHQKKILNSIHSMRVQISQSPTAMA
# [2] = target: T2, Ephrin type-B receptor 2 (Homo sapiens) (UniProt P29323); settings: at 1 µM
# T2 sequence (whole entry): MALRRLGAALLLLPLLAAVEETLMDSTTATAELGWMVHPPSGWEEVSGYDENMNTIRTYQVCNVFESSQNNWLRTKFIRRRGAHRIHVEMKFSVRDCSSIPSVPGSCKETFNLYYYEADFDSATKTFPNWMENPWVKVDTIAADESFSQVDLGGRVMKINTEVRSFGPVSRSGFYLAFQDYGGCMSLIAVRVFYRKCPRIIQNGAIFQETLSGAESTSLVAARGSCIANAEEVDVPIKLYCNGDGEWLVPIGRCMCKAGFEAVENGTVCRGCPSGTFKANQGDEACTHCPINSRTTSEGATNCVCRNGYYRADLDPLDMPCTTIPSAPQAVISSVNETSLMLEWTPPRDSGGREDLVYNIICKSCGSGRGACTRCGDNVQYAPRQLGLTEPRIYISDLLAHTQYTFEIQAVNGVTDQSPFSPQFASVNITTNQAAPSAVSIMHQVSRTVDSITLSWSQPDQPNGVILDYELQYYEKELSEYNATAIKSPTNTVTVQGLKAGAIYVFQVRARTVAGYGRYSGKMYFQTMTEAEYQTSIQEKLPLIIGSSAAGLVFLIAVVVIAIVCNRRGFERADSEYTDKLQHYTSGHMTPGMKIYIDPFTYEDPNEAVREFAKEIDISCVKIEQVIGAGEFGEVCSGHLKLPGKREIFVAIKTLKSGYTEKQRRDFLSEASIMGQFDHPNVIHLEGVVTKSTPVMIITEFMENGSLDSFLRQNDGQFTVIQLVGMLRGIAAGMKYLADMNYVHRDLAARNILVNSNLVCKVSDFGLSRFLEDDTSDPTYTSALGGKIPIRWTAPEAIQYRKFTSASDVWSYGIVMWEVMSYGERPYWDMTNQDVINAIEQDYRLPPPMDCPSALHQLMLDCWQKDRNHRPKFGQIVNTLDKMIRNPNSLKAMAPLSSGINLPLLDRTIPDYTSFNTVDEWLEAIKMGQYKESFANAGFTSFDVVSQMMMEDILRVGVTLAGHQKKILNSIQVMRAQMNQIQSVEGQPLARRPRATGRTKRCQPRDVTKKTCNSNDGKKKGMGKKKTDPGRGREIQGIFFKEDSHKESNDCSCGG
# [3] = target: T2, Ephrin type-B receptor 2 (Homo sapiens); settings: at 10 µM
# [4] = target: T3, Ephrin type-B receptor 3 (Homo sapiens) (UniProt P54753); settings: at 1 µM
# T3 sequence (whole entry): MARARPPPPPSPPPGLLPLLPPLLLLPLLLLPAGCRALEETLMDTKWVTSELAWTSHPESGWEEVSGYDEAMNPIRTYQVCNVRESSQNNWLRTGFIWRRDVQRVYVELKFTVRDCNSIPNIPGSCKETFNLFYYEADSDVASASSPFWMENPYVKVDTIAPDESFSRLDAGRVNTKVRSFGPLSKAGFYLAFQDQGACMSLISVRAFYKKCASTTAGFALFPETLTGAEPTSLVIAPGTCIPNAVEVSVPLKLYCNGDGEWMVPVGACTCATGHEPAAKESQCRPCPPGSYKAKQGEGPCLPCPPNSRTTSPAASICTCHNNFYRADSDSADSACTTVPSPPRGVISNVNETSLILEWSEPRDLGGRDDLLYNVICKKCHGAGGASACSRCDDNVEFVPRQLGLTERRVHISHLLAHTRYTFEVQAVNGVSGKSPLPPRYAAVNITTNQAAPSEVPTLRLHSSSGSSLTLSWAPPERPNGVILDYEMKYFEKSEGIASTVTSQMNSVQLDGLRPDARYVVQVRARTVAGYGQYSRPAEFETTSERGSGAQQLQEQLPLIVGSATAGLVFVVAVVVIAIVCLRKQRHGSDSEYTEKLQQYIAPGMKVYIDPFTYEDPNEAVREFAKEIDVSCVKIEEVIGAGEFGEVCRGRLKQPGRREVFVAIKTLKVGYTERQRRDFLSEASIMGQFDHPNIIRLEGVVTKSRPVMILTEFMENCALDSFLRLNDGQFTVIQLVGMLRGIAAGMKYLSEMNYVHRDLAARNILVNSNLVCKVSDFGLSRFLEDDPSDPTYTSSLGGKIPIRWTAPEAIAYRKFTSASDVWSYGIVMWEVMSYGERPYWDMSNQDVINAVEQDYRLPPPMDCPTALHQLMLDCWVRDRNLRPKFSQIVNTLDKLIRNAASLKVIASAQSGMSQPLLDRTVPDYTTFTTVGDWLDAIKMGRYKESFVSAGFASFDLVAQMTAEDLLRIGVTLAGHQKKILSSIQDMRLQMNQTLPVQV
# [5] = target: T3, Ephrin type-B receptor 3 (Homo sapiens); settings: at 10 µM
# [6] = target: T4, Ephrin type-B receptor 4 (Homo sapiens) (UniProt P54760); settings: at 1 µM
# T4 sequence (whole entry): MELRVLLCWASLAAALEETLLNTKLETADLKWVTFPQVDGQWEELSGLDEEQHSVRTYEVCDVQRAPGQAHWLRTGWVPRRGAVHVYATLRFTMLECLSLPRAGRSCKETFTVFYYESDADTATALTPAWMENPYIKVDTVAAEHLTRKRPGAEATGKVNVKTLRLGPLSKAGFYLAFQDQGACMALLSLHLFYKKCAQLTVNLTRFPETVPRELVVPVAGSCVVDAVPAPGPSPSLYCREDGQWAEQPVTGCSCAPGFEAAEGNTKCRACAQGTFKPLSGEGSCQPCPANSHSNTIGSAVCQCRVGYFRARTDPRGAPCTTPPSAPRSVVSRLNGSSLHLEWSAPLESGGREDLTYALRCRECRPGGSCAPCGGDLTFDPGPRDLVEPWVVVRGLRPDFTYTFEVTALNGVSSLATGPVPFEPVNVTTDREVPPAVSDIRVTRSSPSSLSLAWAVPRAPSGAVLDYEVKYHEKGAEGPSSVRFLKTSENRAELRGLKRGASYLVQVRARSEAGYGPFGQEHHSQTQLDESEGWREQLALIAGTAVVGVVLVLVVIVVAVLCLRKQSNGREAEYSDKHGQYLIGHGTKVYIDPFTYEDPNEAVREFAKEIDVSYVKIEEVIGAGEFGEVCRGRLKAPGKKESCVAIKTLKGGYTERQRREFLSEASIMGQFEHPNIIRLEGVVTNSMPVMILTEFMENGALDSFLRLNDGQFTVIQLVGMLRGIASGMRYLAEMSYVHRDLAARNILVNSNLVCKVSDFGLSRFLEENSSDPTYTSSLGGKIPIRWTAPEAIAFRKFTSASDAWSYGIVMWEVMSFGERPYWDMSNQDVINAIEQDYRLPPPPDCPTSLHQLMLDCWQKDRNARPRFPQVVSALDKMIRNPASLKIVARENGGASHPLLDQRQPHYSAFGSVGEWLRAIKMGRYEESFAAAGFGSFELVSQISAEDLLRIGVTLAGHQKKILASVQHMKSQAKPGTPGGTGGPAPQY
# [7] = target: T4, Ephrin type-B receptor 4 (Homo sapiens); settings: at 10 µM
# [8] = target: Receptor tyrosine-protein kinase erbB-4 (Homo sapiens) (UniProt Q15303); settings: at 1 µM
# Chain of Receptor tyrosine-protein kinase erbB-4 (Homo sapiens) (Q15303 whole entry): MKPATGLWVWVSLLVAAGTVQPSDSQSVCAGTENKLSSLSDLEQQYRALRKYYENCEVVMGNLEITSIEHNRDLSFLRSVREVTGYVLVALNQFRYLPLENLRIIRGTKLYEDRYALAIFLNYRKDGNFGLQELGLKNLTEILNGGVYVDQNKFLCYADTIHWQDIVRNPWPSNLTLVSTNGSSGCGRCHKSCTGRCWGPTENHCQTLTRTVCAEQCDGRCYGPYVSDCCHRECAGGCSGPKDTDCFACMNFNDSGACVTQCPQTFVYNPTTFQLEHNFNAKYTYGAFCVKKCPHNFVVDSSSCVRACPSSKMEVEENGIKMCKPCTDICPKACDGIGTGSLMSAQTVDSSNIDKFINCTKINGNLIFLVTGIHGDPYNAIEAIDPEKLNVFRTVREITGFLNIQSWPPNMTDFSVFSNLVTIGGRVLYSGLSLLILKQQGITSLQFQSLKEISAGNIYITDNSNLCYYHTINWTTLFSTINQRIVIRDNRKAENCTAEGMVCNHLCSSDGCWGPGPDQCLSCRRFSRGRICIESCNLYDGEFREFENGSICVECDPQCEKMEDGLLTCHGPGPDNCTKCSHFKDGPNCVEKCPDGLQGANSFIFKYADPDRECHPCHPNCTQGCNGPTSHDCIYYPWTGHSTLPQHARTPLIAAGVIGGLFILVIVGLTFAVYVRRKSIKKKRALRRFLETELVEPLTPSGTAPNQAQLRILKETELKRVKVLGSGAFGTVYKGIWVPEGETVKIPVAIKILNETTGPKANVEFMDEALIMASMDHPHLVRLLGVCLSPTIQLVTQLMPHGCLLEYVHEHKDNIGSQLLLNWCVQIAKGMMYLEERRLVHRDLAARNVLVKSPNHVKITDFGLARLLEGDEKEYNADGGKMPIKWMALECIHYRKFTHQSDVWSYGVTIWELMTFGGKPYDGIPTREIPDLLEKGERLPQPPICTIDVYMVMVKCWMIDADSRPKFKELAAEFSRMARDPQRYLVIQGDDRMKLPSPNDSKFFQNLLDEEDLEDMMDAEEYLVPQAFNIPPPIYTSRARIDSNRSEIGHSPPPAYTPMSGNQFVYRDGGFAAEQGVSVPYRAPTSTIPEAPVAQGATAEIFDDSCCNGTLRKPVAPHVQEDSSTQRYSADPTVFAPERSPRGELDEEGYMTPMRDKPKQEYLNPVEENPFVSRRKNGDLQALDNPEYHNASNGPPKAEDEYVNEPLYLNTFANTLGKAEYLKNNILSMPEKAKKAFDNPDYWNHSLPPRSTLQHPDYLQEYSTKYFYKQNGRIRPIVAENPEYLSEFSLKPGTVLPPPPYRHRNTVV
# [9] = target: Receptor tyrosine-protein kinase erbB-4 (Homo sapiens) (UniProt Q15303); settings: at 10 µM
# [10] = target: Focal adhesion kinase 1 (Homo sapiens) (UniProt Q05397); settings: at 1 µM
# Chain of Focal adhesion kinase 1 (Homo sapiens) (Q05397 2-1052 limits assumed): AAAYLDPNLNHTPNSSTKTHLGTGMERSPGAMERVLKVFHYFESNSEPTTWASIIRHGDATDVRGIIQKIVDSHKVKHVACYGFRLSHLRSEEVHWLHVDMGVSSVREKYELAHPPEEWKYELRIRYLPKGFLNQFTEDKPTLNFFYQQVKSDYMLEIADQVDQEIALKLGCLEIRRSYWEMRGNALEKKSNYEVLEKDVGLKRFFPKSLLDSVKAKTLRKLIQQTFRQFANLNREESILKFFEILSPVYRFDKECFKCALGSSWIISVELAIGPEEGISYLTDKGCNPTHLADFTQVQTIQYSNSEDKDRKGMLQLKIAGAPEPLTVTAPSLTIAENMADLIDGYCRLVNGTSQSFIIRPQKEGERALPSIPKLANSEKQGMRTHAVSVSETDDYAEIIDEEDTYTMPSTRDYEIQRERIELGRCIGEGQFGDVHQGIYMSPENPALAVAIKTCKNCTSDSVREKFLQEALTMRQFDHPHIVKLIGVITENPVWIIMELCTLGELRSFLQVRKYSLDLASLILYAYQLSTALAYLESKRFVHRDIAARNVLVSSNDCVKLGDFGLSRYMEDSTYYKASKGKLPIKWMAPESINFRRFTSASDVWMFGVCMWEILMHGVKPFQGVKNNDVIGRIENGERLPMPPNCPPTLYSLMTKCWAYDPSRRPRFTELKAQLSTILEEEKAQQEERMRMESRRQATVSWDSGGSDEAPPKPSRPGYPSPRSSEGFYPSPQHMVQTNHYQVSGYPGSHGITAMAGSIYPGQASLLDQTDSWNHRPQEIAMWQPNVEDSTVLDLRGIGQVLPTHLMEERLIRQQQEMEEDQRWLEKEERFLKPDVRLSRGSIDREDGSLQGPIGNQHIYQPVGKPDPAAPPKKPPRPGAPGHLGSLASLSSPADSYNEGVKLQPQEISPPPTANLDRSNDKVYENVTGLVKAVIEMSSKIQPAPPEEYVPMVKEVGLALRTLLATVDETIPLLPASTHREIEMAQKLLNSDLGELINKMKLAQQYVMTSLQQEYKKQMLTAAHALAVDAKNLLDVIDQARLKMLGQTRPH
smiles,measurement,setting,value
NC(=O)Nc1sc(-c2ccc(F)cc2)cc1C(N)=O,residual activity,[1],0%
same,residual activity,[2],93%
same,residual activity,[3],19%
same,residual activity,[4],117% (inactive)
same,residual activity,[5],117%
same,residual activity,[6],49%
same,residual activity,[7],6%
same,residual activity,[8],91%
same,residual activity,[9],59%
same,residual activity,[10],68%
